Common to all, as to test: NCI-60 one-dose screen, 48 h (100 = growth as untreated, 0 = no growth, -100 = all killed)
Conditions in all cases: 10 µM unless noted

The test system of assay [1] is NCI-H23 lung.
For assay [2], the system named is NCI-H226 lung.
The test system of assay [3] is NCI-H322M lung.
Assay [4] relates to HOP-62 NSCLC.
Assay [5] concerns NCI-H460 lung.
Assay [6] deals with HOP-92 NSCLC.
The subject of assay [7] is NCI-H522 lung.
For assay [8], the system named is A549/ATCC NSCLC.
Assay [9] concerns 786-0 renal.
Assay [10] has as its system COLO 205 colon.
Assay [11] relates to DU-145 prostate.
Assay [12] deals with K-562 leukemia.
In assay [13] the test system is MALME-3M melanoma.
The test system of assay [14] is MDA-MB-231 breast.
In assay [15] the test system is RXF 393 renal.
Assay [16] relates to SF-268 CNS.
Assay [17] concerns SF-295 CNS.
Assay [18] relates to SF-539 CNS.
The subject of assay [19] is UACC-257 melanoma.
Assay [20] concerns M14 melanoma.

Compounds without any hit were thinned out: in the full panel of roughly 83,000, 20% have a hit.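 The endpoint reported here, percent growth, reads 100 for growth as untreated, 0 for no net growth and -100 for all cells dead.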 Unmarked numbers belong to inactive results. Calls of active or inactive are those of the source. Rule for the calls: active = growth percent below 10; inactive = the rest.

On to `O=C1c2cccc3cccc(c23)C(=O)N1N1C(=O)c2cccc3c(NC4CCCCC4)ccc(c23)C1=O`, for which the growth in [1] is 90.4%; in [2] it was 94%; in [3], 96.4%; in assay [4], 92.6%; in [5], 98.8%; in [6], 79.9%. Further, the growth is 88.1% in assay [7]; 94.4% in [8]; 105% in assay [9]; 103% in assay [10]; 106% in assay [11]; 87.1% in assay [12]. Also, the growth in [13] is 90.8%; in [14], 75.6%; in [15], 92.9%; in assay [16], 93.6%; in [17], 95.3%; in assay [18], 94.2%. Moreover, the figures for the growth in assay [19] and in [20] were 100% and 96.2%, respectively.
In the case of `COc1ccc(OC)c(/C=C2\Oc3cc(OCCN4CCC(Cc5ccccc5)CC4)ccc3C2=O)c1`, the growth in assay [1] is 88.1%; in assay [2], 91%; in assay [3] it was 94%; in assay [4], 94.4%; in [5], 82.2%; in assay [6] it was 55.2%. The growth was 86.6% in assay [7]; 92% in assay [8]; 77.6% in assay [9]; 25.3% in assay [10]; 97.3% in assay [11]; 20.7% in [12]. Also, the growth in assay [13] is 92.6%; in [14], 82.9%; in assay [15], 55.5%; in [16], 85.1%; in [17], 102%; in [18] it was 87%. The growth in [19] was 101%; in assay [20], 77.2%.
Consider `O=C1/C(=C/c2ccccc2[N+](=O)[O-])Oc2ccc(O)c(O)c21`, for which the growth in assay [1] was 33.5%; in assay [2] it was 83.3%; in assay [3], 81%; in [4], 71.3%; in assay [5], 60.6%; in assay [6], 76.6%. In addition, the growth in assay [7] was -18% (active); in [8] it was 72.3%; in [9], 47.2%; in assay [10], 57.7%; in assay [11] it was 32.5%; in [12], 17.2%. In addition, the growth in [13] was 45%; in assay [14] it was 45.6%; in assay [15], 5.8% (active); in [16], 60.4%; in assay [17] it was 85.2%; in assay [18] it was 29%. Moreover, the results for the growth in assay [19] and in [20] were 49.3% and 54.9%, respectively.
As to `C#Cc1cccc(NC(=O)c2ccc(NC(=O)C=C)cc2)c1`, the growth was 99.1% [8.25 µM] in assay [1]; 88.1% [8.25 µM] in assay [2]; 84.4% [8.25 µM] in assay [3]; 95.2% [8.25 µM] in [4]; 94.5% [8.25 µM] in assay [5]; 90% [8.25 µM] in assay [6]. The growth in assay [7] is 45.4% [8.25 µM]; in assay [8], 69.6% [8.25 µM]; in assay [9], 56.5% [8.25 µM]; in [10] it was 115% [8.25 µM]; in assay [11], 58.9% [8.25 µM]; in [12], 71% [8.25 µM]. For the same compound, the growth in [13] is 85.2% [8.25 µM]; in [14] it was 90% [8.25 µM]; in assay [15], 58.7% [8.25 µM]; in assay [16], 79.3% [8.25 µM]; in assay [17], 102% [8.25 µM]; in [18], 75.6% [8.25 µM]. The results for the growth in [19] and in [20] were 69.9% [8.25 µM] and 86.3% [8.25 µM], respectively.
For the compound `O=c1c2cc(F)ccc2sc2c(NCCO)nc3ccccc3c12`, the growth in [1] is 95.6%; in [2], 103%; in [3], 99.7%; in assay [4], 105%; in assay [5], 112%; in assay [6] it was 110%. Moreover, the growth in assay [7] is 91.1%; in assay [8] it was 101%; in [9], 104%; in [10], 114%; in [11], 112%; in [12] it was 98.3%. Moreover, the growth was 120% in [13]; 98.1% in [14]; 109% in assay [15]; 103% in assay [16]; 104% in [17]; 99.9% in assay [18]. In addition, the growth is 104% in assay [19] and 114% in assay [20].
As to `Cc1nc2ccccc2c(/C=C/c2ccc(Cl)cc2)c1C(=O)/C=C/c1ccc(C(F)(F)F)cc1`, the growth in assay [1] is -33.4% (active); in assay [2] it was -54.7% (active); in assay [3] it was -43.3% (active); in assay [4], -62.8% (active); in assay [5], -75.3% (active); in assay [6], -82.1% (active). In addition, the growth was -14.3% (active) in assay [7]; 10.5% in assay [8]; -85% (active) in assay [9]; -44.2% (active) in assay [10]; -83.7% (active) in assay [11]; -7.8% (active) in assay [12]. Further, the growth is -74.1% (active) in assay [13]; -50.5% (active) in assay [14]; -85.9% (active) in [15]; -53.5% (active) in [16]; -88.2% (active) in [17]; -90.5% (active) in assay [18]. Moreover, the growth in assay [19] is -37% (active); in assay [20], -38.6% (active).
For the compound `CCCCCCCCCCCCCCCCCC1OCC(COC(=O)O[C@]2(CC)C(=O)OCc3c2cc2n(c3=O)Cc3cc4ccccc4nc3-2)O1` (stereo not given in full), the growth was 75.4% in [1]; 75.4% in assay [2]; 101% in assay [3]; 53% in [4]; 31.4% in assay [5]; 92.6% in [6]. Besides, the growth in assay [7] is 82.6%; in [8], 78.5%; in [9], 86.7%; in assay [10], 79.3%; in [11], 76%; in assay [12] it was 88.4%. Besides, the growth in [13] is 101%; in assay [14], 93.1%; in [15], 89.4%; in assay [16], 45.7%; in [17], 23.4%; in assay [18] it was 68.1%. Also, the growth was 95.9% in assay [19] and 75.3% in assay [20].

The values are drawn from PubChem BioAssay (NCI).
